# Source: PubChem BioAssay
# Calls of active or inactive are those of the source. The rule behind the calls is not given here.
# Biological target: Pantothenate synthetase (Mycobacterium tuberculosis (strain ATCC 25618 / H37Rv)) (UniProt P9WIL5)
# Test: Recombinant Mtb pantothenate synthetase (PanC) inhibitors, coupled enzyme, confirmatory (AID 375);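 note: 0% = full reaction with vehicle and 100% = no enzyme background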
# Settings: coupled enzyme assay; at 10 µM, active compounds read high
# Sequence of Pantothenate synthetase (Mycobacterium tuberculosis (strain ATCC 25618 / H37Rv)) (P9WIL5 whole entry, looked up): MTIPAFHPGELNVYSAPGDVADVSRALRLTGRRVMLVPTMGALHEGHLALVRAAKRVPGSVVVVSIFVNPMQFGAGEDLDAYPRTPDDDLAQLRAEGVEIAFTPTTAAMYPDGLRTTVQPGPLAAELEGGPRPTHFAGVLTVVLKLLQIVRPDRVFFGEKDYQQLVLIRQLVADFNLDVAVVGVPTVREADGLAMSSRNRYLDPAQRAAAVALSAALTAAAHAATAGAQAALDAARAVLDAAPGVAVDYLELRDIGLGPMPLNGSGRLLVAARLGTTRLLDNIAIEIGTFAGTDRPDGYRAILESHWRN
row,SMILES,inhibition
1,O=c1c2c3c(sc2nc2sc(C4CC4)nn12)CCCC3,0% (inactive)
2,CCOC(=O)C(CC)(CCC(=O)O)c1csc(N)n1 (stereo not drawn),0% (inactive)
3,COCn1c(COc2ccccc2)nc2ccccc21,0% (inactive)
4,CCOc1ccccc1C(=O)NCCCn1ccnc1,14% (inactive)
5,CCSc1nnc(-c2cccs2)o1,0% (inactive)
6,O=S(=O)(c1ccc(OCC(O)CN2CCc3ccccc3C2)cc1)N1CCOCC1 (stereo not drawn),9% (inactive)
7,Cc1ccc(-c2c3c(=O)n(C)c(=O)n(C)c3cn2CCCN2CCOCC2)cc1,9% (inactive)
8,O=C(NCc1ccco1)C1CCN(C(=O)c2cc3sccc3n2Cc2ccc(F)cc2)CC1,5% (inactive)
9,COc1ccc(-c2ccc(Nc3ccc(S(=O)(=O)N4CCCC4)cc3)nn2)cc1OC,11% (inactive)
10,Cc1cccc(-n2ncc(C#N)c2N)c1,1% (inactive)
11,O=C1CC(N2CCOCC2)C(=O)N1c1ccc2c(c1)OCO2 (stereo not drawn),1% (inactive)
12,COc1nc(OC)nc(N2CCC(NC(=O)C(Cc3ccc(C(C)C)cc3)NC(C)=O)CC2)n1 (stereo not drawn),5% (inactive)
13,Cn1c(=O)c(NC(=O)c2ccccc2)c2n(c1=S)CCCCC2,0% (inactive)
14,CC(Sc1nc(-c2ccccc2)cc(C(F)(F)F)n1)C(=O)N1CCC(C(N)=O)CC1 (stereo not drawn),0% (inactive)
15,O=C(NC1CCCCCC1)C1c2ccccc2C(=O)N1Cc1cccnc1 (stereo not drawn),3% (inactive)
16,c1ccc2c(c1)c1c3n2CCNC3CCC1 (stereo not drawn),0% (inactive)
17,O=C(Nc1ccccc1)N(CCN1CCOCC1)Cc1ccccc1F,0% (inactive)
18,COc1ccc(NC(=O)Nc2ccccc2C)c(OC)c1,0% (inactive)
